Source: PubChem BioAssay AID1159580 (chemical genetic matrix, 2015)
Hit rate of the full screen: of about 5,500 compounds, about 2,000 (36%) were called active. Not shown: some 18% with an inconclusive outcome. No stated cut-off is given here; in the data, active means normalized growth mostly below about 0.91 (no sharp cut-off); inconclusive means no clear call, values can overlap the other calls; inactive means mostly above about 0.92. Some of the results follow.

Test: chemical genetic growth profiling, strain panel (AID 1159580);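 further: tested at 20 µM; growth read once vehicle control cultures reached saturation at 30 °C; 1 = growth at the plate median or of vehicle wells; lower values mean less growth of the strain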
Details: S. cerevisiae deletion strains, growth OD

Measured: normalized growth

COc1ccc2c(c1)OCC(Cc1ccc(O)c(OC)c1)C2=O (stereo not given)
inactive: locus YAL021C, strain ccr4, hits give low values 0.982 | locus YAL026C, strain drs2, hits give low values 0.982 | locus YAL030W, strain snc1, hits give low values 0.968 | locus YBL061C, strain skt5, hits give low values 0.978 | locus YBR009C, strain hhf1, hits give low values 0.972 | locus YBR023C, strain chs3, hits give low values 0.97 | locus YBR171W, strain sec66, hits give low values 0.969 | locus YBR231C, strain swc5, hits give low values 0.971 | locus YBR279W, strain paf1, hits give low values 0.982 | locus YCL011C, strain gbp2, hits give low values 0.953 | locus YCL016C, strain dcc1, hits give low values 0.97 | locus YCL061C, strain MRC1, hits give low values 0.971 | locus YCL069W, strain vba3, hits give low values 0.979 | locus YCR088W, strain abp1, hits give low values 0.965 | locus YDL005C, strain med2, hits give low values 0.965 | locus YDL040C, strain nat1, hits give low values 0.972 | locus YDR001C, strain nth1, hits give low values 0.967 | locus YDR069C, strain doa4, hits give low values 0.963 | locus YDR137W, strain rgp1, hits give low values 0.922 | locus YDR159W, strain sac3, hits give low values 0.957 | locus YDR195W, strain ref2 0.958 | locus YDR297W, strain sur2, hits give low values 0.98 | locus YDR334W, strain swr1, hits give low values 0.949 | locus YDR335W, strain msn5, hits give low values 0.985 | locus YDR392W, strain spt3, hits give low values 0.882 | locus YEL003W, strain gim4, hits give low values 0.98 | locus YEL037C, strain rad23, hits give low values 0.97 | locus YEL061C, strain CIN8 (second series), hits give low values 0.977 | locus YER015W, strain faa2, hits give low values 0.974 | locus YER016W, strain bim1, hits give low values 0.969 | locus YER111C, strain swi4, hits give low values 0.999 | locus YER155C, strain BEM2 (second series), hits give low values 0.974 | locus YFR010W, strain ubp6, hits give low values 0.949 | locus YGL167C, strain pmr1, hits give low values 0.974 | locus YGL173C, strain kem1, hits give low values 0.973 | locus YGL227W, strain vid30, hits give low values 0.979 | locus YGL240W, strain doc1, hits give low values 0.96 | locus YGL253W, strain hxk2, hits give low values 0.974 | locus YHR013C, strain ard1, hits give low values 1 | locus YHR027C, strain rpn1, hits give low values 0.963 | locus YHR030C, strain SLT2, hits give low values 1.03 | locus YHR079C, strain IRE1, hits give low values 1.03 | locus YHR142W, strain chs7, hits give low values 0.943 | locus YJL092W, strain hpr5, hits give low values 0.932 | locus YJL095W, strain BCK1 (second series), hits give low values 0.98 | locus YJL095W, strain BCK1, hits give low values 1.05 | locus YJL115W, strain asf1, hits give low values 0.951 | locus YJL129C, strain trk1, hits give low values 0.943 | locus YJL154C, strain vps35, hits give low values 0.973 | locus YJL164C, strain tpk1, hits give low values 0.968 | locus YJL166W, strain qcr8, hits give low values 0.991 | locus YJL187C, strain SWE1, hits give low values 0.998 | locus YJR066W, strain TOR1, hits give low values 0.966 | locus YKL160W, strain elf1, hits give low values 0.985 | locus YKR026C, strain gcn3, hits give low values 0.967 | locus YKR091W, strain srl3, hits give low values 0.965 | locus YLL001W, strain dnm1, hits give low values 0.954 | locus YLL026W, hits give low values 0.975 | locus YLL041C, strain sdh2, hits give low values 0.966 | locus YLR027C, strain aat2, hits give low values 0.964 | locus YLR113W, strain HOG1, hits give low values 0.979 | locus YLR221C, strain rsa3, hits give low values 0.982 | locus YLR258W, strain gsy2, hits give low values 0.961 | locus YLR262C, strain YPT6 (second series), hits give low values 0.949 | locus YLR320W, strain mms22, hits give low values 0.983 | locus YLR342W, strain FKS1, hits give low values 0.979 | locus YLR357W, strain rsc2, hits give low values 0.965 | locus YLR370C, strain arc18, hits give low values 0.948 | locus YLR384C, strain iki3, hits give low values 0.981 | locus YML120C, strain ndi1, hits give low values 0.971 | locus YMR058W, strain fet3, hits give low values 0.964 | locus YMR125W, strain sto1, hits give low values 0.948 | locus YMR129W, hits give low values 0.974 | locus YMR205C, strain PFK2, hits give low values 0.974 | locus YMR231W, strain pep5, hits give low values 0.99 | locus YNL071W, strain lat1, hits give low values 0.986 | locus YNL183C, strain NPR1, hits give low values 0.964 | locus YNL209W, strain ssb2, hits give low values 0.988 | locus YNL248C, strain rpa49, hits give low values 0.971 | locus YNL322C, strain KRE1 (second series), hits give low values 0.977 | locus YNR049C, strain mso1, hits give low values 0.965 | locus YOR001W, strain rrp6, hits give low values 0.982 | locus YOR070C, strain gyp1, hits give low values 0.993 | locus YOR080W, strain dia2, hits give low values 0.97 | locus YOR083W, strain WHI5, hits give low values 0.971 | locus YOR106W, strain vam3, hits give low values 0.952 | locus YOR231W, strain MKK1, hits give low values 1.06 | locus YOR265W, strain rbl2, hits give low values 0.975 | locus YOR270C, strain vph1, hits give low values 0.951 | locus YOR290C, strain snf2, hits give low values 0.965 | locus YPL051W, strain arl3, hits give low values 0.983 | locus YPL078C, strain atp4, hits give low values 0.978 | locus YPL106C, strain sse1, hits give low values 0.914 | locus YPL240C, strain hsp82, hits give low values 0.957 | locus YPL256C, strain CLN2, hits give low values 1.03
